PubChem BioAssay (NCI)
Compounds without any hit were thinned out: in the full panel of roughly 79,000, 15% have a hit. No stated cut-off is given here; in the data, active means growth inhibition above about 70%; inactive means the rest.

Legend:
[1] = NCI Yeast Anticancer Drug Screen. Data for the rad50 strain (AID 155);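 further: 0% = growth of vehicle-only cultures of the same strain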; conditions: S. cerevisiae rad50 strain growth inhibition; at 50.0 µM; stronger effect = higher value
In short: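 Genetically altered yeast (DNA repair pathway); compound treatment; growth inhibition vs vehicle ctrl.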

[2] = NCI Yeast Anticancer Drug Screen. Data for the mec2-1 strain (AID 157); conditions: S. cerevisiae mec2-1 strain, at 50.0 µM, stronger effect = higher value
In short: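 Cells of the genetically defined mec2-1 yeast strain are incubated with test compound. Inhibition of growth is calculated against vehicle-treated controls.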

[3] = NCI Yeast Anticancer Drug Screen. Data for the sgs1 mgt1 strain (AID 161);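 further: 0% = growth of cultures given vehicle only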; conditions: S. cerevisiae sgs1 mgt1 strain, at 50.0 µM, stronger effect = higher value
In short: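 Inhibition of yeast growth, normalised to vehicle-treated controls, is reported for a strain bearing genetic alterations in DNA damage repair.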

[4] = NCI Yeast Anticancer Drug Screen. Data for the cln2 rad14 strain (AID 165);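 further: 0% = growth equal to vehicle treated cultures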; conditions: S. cerevisiae cln2 rad14 strain, at 50.0 µM, stronger effect = higher value
In short: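 The screen exposed genetically defined yeast (cln2 rad14) to test compounds and scored growth inhibition relative to vehicle-treated controls.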

[5] = NCI Yeast Anticancer Drug Screen. Data for the bub3 strain (AID 167); conditions: S. cerevisiae bub3 mutant strain, at 50.0 µM, stronger effect = higher value
In short: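 Yeast carrying a defined mutation is treated with each compound, and growth is compared with that of vehicle-exposed cells to give inhibition.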

[6] = NCI Yeast Anticancer Drug Screen. Data for the mlh1 rad18 strain (AID 175); conditions: S. cerevisiae mlh1 rad18 strain growth inhibition; at 50.0 µM; stronger effect = higher value
In short: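 Compound-treated yeast growth, normalised to vehicle controls. Strain bears defined DNA repair mutations.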

Measured: growth inhibition

O=C(O)C(Cc1ccccc1)NS(=O)(=O)Cc1ccccc1 (stereo not given)
inactive: [1] -14.1% | [2] -8.45% | [3] -4.5% | [4] -4.9% | [5] -8.2% | [6] -2.15%

CC(I)CNc1ccc(C(=O)O)c(O)c1 (stereo not given)
inactive: [1] 3.7% | [2] -4.9% | [3] 6.15% | [4] 1% | [5] 11.6% | [6] -11.9%

COC(=O)C1(O)CC(=O)CCC1c1ccc(OC)cc1 (stereo not given)
inactive: [1] 9.75% | [2] -1.35% | [3] -14.8% | [4] -10.3% | [5] -38% | [6] -17.1%

Clc1ccc(N=C2CCCCC2)cc1
inactive: [1] 12.4% | [2] -12.5% | [3] -0.2% | [4] 8.45% | [5] -18.2% | [6] 1.9%

N.N.N.N.N.O=C([O-])c1nn[n-]n1.[Cl-].[Co+3]
inactive: [1] -0.8% | [2] -1.1% | [3] 7.15% | [4] 23.4% | [5] 3.75% | [6] -7.5%

Cc1cc(C)c(C(=O)c2ccccc2C(=O)O)c(C)c1
inactive: [1] 0.05% | [2] 11.1% | [3] 3.05% | [4] -89% | [5] 24.5% | [6] -12%

O=C(Oc1ccc[nH]c1=O)C1CCC1
inactive: [1] -15.3% | [2] 3% | [3] -0.55% | [4] 2.7% | [5] 12.8% | [6] -4.75%

CC(=O)NC(CSC1=C2NC(=O)\C=C/C=C/C=C\C(C)C(O)CC(=O)/C(C)=C\CC(O)/C=C/C(C)C(O)C(C)C=C(C)C(=O)c3c(O)c(C)cc(c3C1=O)C2=O)C(=O)O (stereo not given)
inactive: [1] 1.1% | [2] 7.95% | [3] 36.6% | [4] 23.3% | [5] 15.4% | [6] 8.45%

O=c1[nH]c(=O)n(COCc2ccccc2)c2ccccc12
inactive: [1] 5.1% | [2] -12.2% | [3] 65.2% | [4] 12.7% | [5] 37.7% | [6] -18.4%

Cc1ccc(S(=O)(=O)N(C)c2c(N)n(C)c(=O)n(C)c2=O)cc1
inactive: [1] 2.3% | [2] 5.75% | [3] 0.7% | [4] -49.3% | [5] -5.55% | [6] -4.4%

O=c1[nH]nc(-c2ccccc2)n1-n1cccc1
inactive: [1] -9.25% | [2] -26.1% | [3] -5.95% | [4] -3.6% | [5] -12.3% | [6] -6.25%

CNC(=O)N(Cl)c1ccc(Cl)cc1
inactive: [1] 5.45% | [2] 12.9% | [3] 1.9% | [4] -26.6% | [5] 7.45% | [6] -0.25%

Cc1cc2nnnn2c2ccccc12
inactive: [1] -30.1% | [2] -20.6% | [3] -17.1% | [4] -2.35% | [5] -6.8% | [6] -19.8%

NNS(=O)(=O)c1ccc(/C=C2\NC(=O)NC2=O)cc1
inactive: [1] -4.45% | [2] 1.5% | [3] -17.2% | [4] 13.2% | [5] -26.4% | [6] 23.9%

O=C1CC(CC(=O)c2ccc(Br)cc2)C(=O)/C1=C(/O)c1ccc(Br)cc1 (stereo not given)
inactive: [1] 21.7% | [2] 14.2% | [3] 36.8% | [4] 38% | [5] 22.9% | [6] 48.8%

CN(C)c1nc2oc(-c3ccccc3)c(-c3ccccc3)c2c2nnnn12
inactive: [1] 12% | [2] 8.05% | [3] 2.65% | [4] 15.8% | [5] 1.65% | [6] -11.9%

Cc1ccc(O)c(C(=O)c2ccc(Cl)c(Cl)c2)c1
inactive: [1] 8.45% | [2] 13.9% | [3] 54.2% | [4] -0.9% | [5] 58.1% | [6] 11.2%

COc1cc(/C=N/N=C(\N)NO)cc(Cl)c1O
inactive: [1] -20.4% | [2] -29.1% | [3] -27.3% | [4] -19.2% | [5] -8% | [6] -36.1%

O=C(CCC1CCCCC1)OCC1CCCO1 (stereo not given)
inactive: [1] 42.1% | [2] 20.9% | [3] 41.1% | [4] 3.75% | [5] 24.6% | [6] 48.1%

COC(=O)N/N=C(\C(=O)Nc1cccc([N+](=O)[O-])c1)c1nc2ccc([N+](=O)[O-])cc2[nH]c1=O
inactive: [1] 8.65% | [2] -7.75% | [3] 25% | [4] 14.8% | [5] -17.1% | [6] -1.25%
